# Compound activity from PubChem.
# Rows were chosen to be rich in hits. Some 3.7% of all compounds tested hit in one or more screens of this group.
# MITF act = MITF TRPM1 promoter activation in melanoma cells. SK-MEL-5 TRPM1-promoter luciferase, 24 h; % of positive control, neutral wells = 0. activation, % at 12.5 µM. 300,000 tested, 0.75% active. AID 588334;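 active = mean activation of at least 80% with every replicate also reaching 80%; inconclusive = mean reaches 80% but some replicate falls short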;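 also: 0% = neutral control wells and 100% = parthenolide positive control wells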
# esBAF inh = blocks esBAF chromatin remodeling in mouse ES cells. Bmi1-luciferase knock-in reporter, 24 h; 100% = twice the neutral-well signal. reporter increase, % at 12.5 µM. 350,000 tested, 2% active; in the data active = activation above about 40%; inconclusive = no clear call, values can overlap the other calls;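 also: 0% = median of the plate's neutral control wells and 100% = double that signal; a rise in the Bmi1 reporter signal indicates esBAF inhibition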
# MLL AF4-AF9 inh = MLL-AF4/AF9 protein interaction inhibition; P42568; AlphaScreen, biotin-AF4 peptide binding to FLAG-AF9; inhibition, % at 10 µM; 350,000 tested, 0.47% active; AID 651704;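 active = every replicate reaching a set inhibition limit, whatever the replicate mean, cut at about 25% in these data; inconclusive = mean inhibition reaches that limit but some replicates miss it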;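 also: 0% = plate neutral control median and 100% = total signal loss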
# Target sequence (P42568 whole entry, looked up): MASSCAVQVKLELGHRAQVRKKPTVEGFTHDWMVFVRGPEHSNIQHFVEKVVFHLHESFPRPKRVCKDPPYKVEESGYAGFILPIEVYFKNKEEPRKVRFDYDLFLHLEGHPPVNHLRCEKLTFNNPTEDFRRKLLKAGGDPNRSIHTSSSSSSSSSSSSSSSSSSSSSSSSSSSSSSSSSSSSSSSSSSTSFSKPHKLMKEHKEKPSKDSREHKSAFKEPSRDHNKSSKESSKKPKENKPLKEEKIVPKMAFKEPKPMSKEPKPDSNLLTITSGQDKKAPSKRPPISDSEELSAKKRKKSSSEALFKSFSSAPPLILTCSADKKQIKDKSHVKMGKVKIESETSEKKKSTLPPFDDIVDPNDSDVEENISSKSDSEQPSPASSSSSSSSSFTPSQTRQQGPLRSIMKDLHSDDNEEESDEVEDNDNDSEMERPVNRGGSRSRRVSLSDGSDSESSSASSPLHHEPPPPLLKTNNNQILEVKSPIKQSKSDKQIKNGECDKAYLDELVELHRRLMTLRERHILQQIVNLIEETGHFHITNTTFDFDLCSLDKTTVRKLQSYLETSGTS
# Ecoli rRNA inh = inhibitors of bacterial rRNA selective over humanized ribosomes; GFP signal change (wild-type ribosome), % (test concentration not listed); E. coli WT GFP vs humanized-ribosome RFP mutants, fluorescence, 24 h; hits give low values; DMSO median 0, no signal -100; AID 720706; 350,000 tested, 1.6% active;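 active = significant combined selectivity score with lowered wild-type GFP, culture density cut under 30%, mutant RFP and density less affected; inactive = any of these conditions unmet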
# Wnt bcat act = activates Wnt/beta-catenin signaling in a reporter cell assay; activator, plate reader; activation, % at 9.35 µM; 300,000 tested, 1.2% active; AID 743398; in the data active = activation above about 30%, passing the limit was not always enough; inconclusive = no clear call, values can overlap the other calls;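 also: 0% = neutral control wells and 100% = positive control wells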
# * marks the source's active call; other numbers are inactive results; ? = inconclusive; nt = no result given.
SMILES,MITF act,esBAF inh,MLL AF4-AF9 inh,Ecoli rRNA inh,Wnt bcat act
Cc1cccc(-c2nc3c(c(SCC(=O)N4CCOCC4)n2)Cc2c(CO)cnc(C)c2O3)c1,12,6,nt,nt,nt
CCCc1cc(C(=O)Nc2cccc3ccccc23)n(C)n1,13,nt,-15,-30*,-1
O=C(COc1ccc(F)cc1Cl)NC1CCCCCC1,?,?,0,-22,40*
CN(CCO)c1c2c(nc3cc(-c4cccc(F)c4)nn13)CCCC2,nt,-14,nt,nt,40*
CCN(CC)c1c([N+](=O)[O-])c(=O)n(CC)c2ccccc12,nt,nt,3,-35*,-2
O=C(COC(=O)Cc1ccc(Cl)cc1)NCCc1ccccc1,-3,-10,0,-24*,12
O=C(Nc1nc2c(ccc3ccccc32)s1)c1ccco1,20,27,nt,nt,38*
Cn1cccc1C(=O)OCC(=O)N1CCc2ccccc2C1,nt,31,1,-11,7
c1ccc(COc2cccc(-c3cc4nc(NCc5cccs5)ccn4n3)c2)cc1,nt,31,2,-28*,-3
Cc1cc(C)cc(N2Cc3ccccc3C2)c1,6,0,5,-12,-2
O=C(O)CSc1cccc[n+]1[O-],nt,-3,nt,nt,nt
CCCCc1ccc(-c2nc(N)n[nH]2)cc1,57,29,nt,nt,35*
COCCNC(=O)CN(C(=O)CCC(=O)Nc1ccccn1)c1cc(C)ccc1C,-8,-4,26*,3,0
Cc1ccc(S(=O)(=O)c2nc(C(C)(C)C)oc2N2CCOCC2)cc1,-3,-7,nt,nt,nt
CCOCc1c(C(=O)OCC(=O)Nc2ccccc2C(N)=O)oc2ccccc12,-4,-3,-1,-12,39*
Cc1cccc(NC(=O)Nc2ccc3c(c2)CCC3)c1,?,nt,0,5,22
CN(C)c1ccc(-c2csc(C(O)c3ccc(F)c(F)c3)n2)cc1 (stereo not drawn),nt,45*,0,-1,3
C[C@H](CO)N1C[C@H](C)[C@@H](CN(C)C(=O)NC2CCCCC2)Oc2cc(/C=C/c3ccccc3)ccc2S1(=O)=O,nt,2,7,-2,nt
Cc1[nH]c2ccccc2c1C(=O)COC(=O)c1ccccc1O,111*,124*,-2,-3,-1
CCCNC(=O)N1[C@@H]2Cn3c(cccc3=O)[C@H]1[C@@H](C(=O)NCC(F)(F)F)[C@@H]2CO,nt,-4,-4,2,nt
O=C(C[C@@H]1CC[C@H]2[C@@H](COC[C@@H](O)CN2C(=O)Nc2ccc(F)cc2)O1)NCCCN1CCOCC1,nt,-1,31*,0,nt
Cn1c(/C=N/NC(=O)c2ccccc2)nc2ccccc21,35,26,-42,11,-1
CC(C)CC#Cc1cnc2c(c1)C(=O)N([C@H](C)CO)C[C@@H](C)[C@H](CN(C)C(=O)Nc1cc(F)ccc1F)O2,nt,3,4,0,nt
O=c1c2c(nc3cc(-c4ccc(Br)cc4)[nH]n13)CCCC2,109*,26,-1,12,14
O=C(CCl)Nc1ccc(N2CCCCCC2)cc1,10,9,51*,-25,2
SMILES,MITF act,esBAF inh,MLL AF4-AF9 inh,Ecoli rRNA inh,Wnt bcat act
CCn1c(-c2cc(-c3cccc(OC)c3)nc3ccccc23)n[nH]c1=S,8,-3,-1,-44*,-1
O=C(Nc1ccc(SC(F)F)cc1)c1ccc2nccnc2c1,46,122*,8,-11,nt
Clc1ccc(-c2cnn3c(-c4ccncc4)ccnc23)cc1,15,nt,-6,nt,64*
O=C(NCCc1ccc(Cl)cc1)c1cnc2n(c1=O)CCS2,26,21,4,8,-3
N#Cc1cc2c(nc1SCc1ccccc1)CCCC2=O,3,9,nt,nt,49*
COCC1CCN(C(=O)c2ccc3oc(Cc4ccc(Cl)cc4)nc3c2)C1 (stereo not drawn),2,9,-4,-16,2
C[C@@H]1CN([C@@H](C)CO)C(=O)c2cc(NS(C)(=O)=O)ccc2O[C@@H](C)CCCCO[C@@H]1CN(C)CC1CCCCC1,nt,-1,nt,1,nt
CN(C)/C=C/C(=O)c1ccc(Oc2ccccc2)cc1,58,51*,-5,1,-3
COc1ccc(CC(=O)Nc2cccc3c2CCCC3)cc1,nt,-3,1,4,-1
O=C(N/N=C/c1ccc([N+](=O)[O-])o1)c1cc2ccccc2o1,-97,nt,3,4,9
Cc1ccc(Cc2cnc(N3C(=N)SC(c4ccccc4)C3=O)s2)cc1 (stereo not drawn),6,53*,nt,nt,2
Cc1cc(N/N=C/c2ccc(O)cc2)c2cccc(C)c2n1,nt,1,?,-15,-1
O=c1oc2ccccc2cc1-c1csc(NN=C2CCCC2)n1,34,nt,nt,nt,nt
CCOC(=O)[C@]12Cc3c(cc(OC)c(OC)c3OC)[C@H]1N(CCC(=O)OC)C(=O)c1cc(OC)ccc12,nt,nt,0,-24*,-2
O=C(CN1C(=O)NC2(CCCc3ccccc32)C1=O)c1ccccc1F (stereo not drawn),16,11,-8,-35*,-2
O=C(N/N=C/c1cc(Br)c(O)c(Br)c1O)c1cccnc1,-6,-1,-1,-20*,-2
CCOC(=O)C1(NC(=O)C2(NC(=O)CN3C(=O)c4ccccc4C3=O)CCCC2)CCCC1,-2,-3,1,nt,47*
O=C(c1cccc(F)c1)N1CC(=O)N2[C@H](C1)[C@@H](c1ccc(-c3ccccc3)cc1)[C@@H]2CO,nt,nt,nt,-17,nt
Cc1nn(Cc2ccc(C(=O)Nc3ccccc3F)cc2)c(C)c1Cl,-1,nt,-1,-24*,-5
Oc1c(C=Nc2cccnc2)sc2ccccc12,8,nt,nt,nt,nt
CNS(=O)(=O)c1cc(NC(=O)c2cccc3cccnc23)ccc1C,15,25,4,-4,10
O=C(N/N=C/c1ccccn1)c1ccc(NC(=O)c2ccccc2Cl)cc1,-9,-3,5,-21*,-2
CC(=O)c1ccc(Nc2nc(=O)c3cccnc3s2)cc1,43,20,nt,nt,8
COc1ccc(NC(=O)N[C@H]2CC[C@H](CCn3cc(-c4ccccn4)nn3)O[C@@H]2CO)cc1,nt,3,0,1,nt
CCOC(=O)Cc1csc(NC(=O)/C=C/c2ccc(Br)o2)n1,22,nt,33*,-14,6
C[C@@H]1CN([C@@H](C)CO)C(=O)c2cc(N(C)C)ccc2O[C@@H](C)CCCCO[C@H]1CN(C)Cc1ccc(C(F)(F)F)cc1,nt,-3,38*,-5,nt
Cc1cc(N2CCN(c3ncccn3)CC2)nc2c(C)cccc12,-10,4,41*,5,1
O=C(CCCOc1ccc(Cl)cc1)Nc1cccc(C(=O)O)c1,-2,1,0,-21,56*
